Drawing on PubChem BioAssay AID493011 (Sanford-Burnham Center for Chemical Genomics, 2011), this text covers inhibition for 75 molecules.

One may read the inhibition as the drop in the measured response relative to a control, in per cent.

Hit rate of the full screen: of about 330,000 compounds, about 1,400 (0.42%) were called active.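 How the source made its calls: active means at least 40% inhibition at 20 µM here, with at most 30% in a related deaminase screen; inactive means the rest.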 The full list was thinned out, with actives kept by preference.

In this assay the target is DNA dC->dU-editing enzyme APOBEC-3A (Homo sapiens) (UniProt P31941). As to the kind of experiment: APOBEC3A ssDNA deaminase inhibitors, primary screen, selectivity assay for APOBEC3G inhibitor project, biochemical, FAM/TAMRA oligo cleavage fluorescence (AID 493011).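 Further: plate controls were A3A with DMSO for no effect and wells lacking A3A enzyme for full effect.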 As to conditions: recombinant A3A, FAM/TAMRA ssDNA deamination fluorescence; at 20 µM; hits give high values.
Sequence of DNA dC->dU-editing enzyme APOBEC-3A (Homo sapiens) (P31941 whole entry, looked up): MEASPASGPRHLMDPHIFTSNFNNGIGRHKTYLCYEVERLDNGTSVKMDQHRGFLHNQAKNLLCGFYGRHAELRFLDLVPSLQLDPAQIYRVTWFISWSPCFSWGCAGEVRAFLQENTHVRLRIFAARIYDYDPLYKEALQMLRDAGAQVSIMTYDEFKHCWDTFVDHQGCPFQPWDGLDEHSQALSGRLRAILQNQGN
Consider `CN1C(C(=O)NCC2CC2)CC2Cn3c(nc4ccccc43)C21` (stereo not given), for which the inhibition is -2.77% (inactive).
The figure for `CCN(CC)CCCNC(=O)CCn1nc(-c2ccc(Cl)cc2)ccc1=O` is 98.8% (active); for `C/C=C(/C)C(=O)OC1Cc2c(ccc3ccc(=O)oc23)OC1(C)C` (stereo not given) it is -4.35% (inactive).
The same measure for `CC1C(c2ccccc2)=[N+]([O-])C2(CCCC2)N1O` (stereo not given): 3.6% (inactive); for `COc1ccc(Cc2cc(-c3ccc(F)cc3)n[nH]c2=O)cc1`: -4.85% (inactive).
The same measure for `COCCN1C(=O)c2oc3c(C)cc(C)cc3c(=O)c2C1c1cccc(O)c1` (stereo not given): -3.14% (inactive).
`O=S(=O)(Nc1ccccc1N1CCOCC1)c1ccc(Cl)s1`: the inhibition was 2.47% (inactive).
The same measure for `CCOc1ccc(C(=O)NCC(=O)N2CCCCCCC2)cc1OCC`: -0.114% (inactive); for `COc1ccc(NC(=O)CSc2nc(C)cs2)cc1`: 3.79% (inactive).
The figure for `Cc1cccc(N2CCN(C(=O)COCc3cc(-c4ccc5c(c4)OCO5)on3)CC2)c1C` is -0.313% (inactive).
`CCN(CC(=O)NCc1cccs1)c1nnnn1-c1ccccc1`: the inhibition was -3.14% (inactive).
Turning to `Cc1ccccc1C1=N/C(=C/c2cccnc2)C(=O)O1`, the inhibition was -1.12% (inactive).
Turning to `COc1ccc(CC(=O)N2N=C(C)CC2(O)C(F)(F)F)cc1` (stereo not given), the inhibition was -1.7% (inactive).
Turning to `Cc1nn2c(c1-c1ccccc1)N=C(c1ccco1)CC2c1ccccc1` (stereo not given), the inhibition was 0.496% (inactive).
The same measure for `c1ccc(C(c2ccccc2)N2CCN(Cc3nnnn3C3CCCCC3)CC2)cc1`: -5.77% (inactive); for `CC(C)CCN1CCC(C)(NC(=O)c2ccccc2)C1=O` (stereo not given): 0.313% (inactive).
The figure for `COc1ccc(NC(=O)C(NC(C)=O)C(=O)NCc2ccccc2Cl)cc1` (stereo not given) is -1.84% (inactive).
The figure for `CCOc1cccc(OCCCOc2cccc3cccnc23)c1` is 0.036% (inactive); for `COc1ccc(Cc2nnc(NC(=O)c3ccc(OC)cc3OC)s2)cc1` it is 52.7% (active); for `O=C(Nc1ccc(N2CCOCC2)c(Cl)c1)c1ccc(S(=O)(=O)N2CCOCC2)cc1` it is 2.6% (inactive).
On to `Cc1nnc(CN(C)Cc2cn[nH]c2-c2ccc(-c3ccccc3)cc2)o1`, for which the inhibition was 1.98% (inactive).
The figure for `CC(C)(C)NC(=O)c1ccc(Cn2cc(C(F)(F)F)ccc2=O)cc1` is -2.36% (inactive).
The same measure for `COc1ccccc1-c1noc(CSc2nc(C)cc(=O)[nH]2)n1`: 53.2% (active).
With `CC[n+]1c(C)n(-c2ccccc2)c2ccc(NC(C)=O)cc21`, the inhibition is 60% (active).
In the case of `COc1ccccc1CNC(=O)C1CCN(C(=O)[C@@H]2Cc3ccccc3CN2)CC1`, the inhibition was -2.15% (inactive).
As for `CCC(=O)c1ccc(OCC(O)CN2CC(C)OC(C)C2)cc1` (stereo not given), the inhibition was 0.408% (inactive).
The figure for `CC(Oc1ccc(F)cc1)C(=O)N1CCN(c2ncccn2)CC1` (stereo not given) is 3.53% (inactive); for `CCCCCCn1c(SCC(=O)c2ccccc2)nc2c1c(=O)[nH]c(=O)n2C` it is -3.65% (inactive); for `CC[n+]1cc(C)ccc1/C=C/c1ccc(N(C)C)cc1` it is 64.4% (active).
Take `COc1ccc(C2c3ccc(O)cc3Oc3ncn(CCCO)c(=N)c32)cc1OC` (stereo not given): the inhibition is 1.57% (inactive).
As for `COc1cc(/C=N/NC(=O)Nc2ccccc2)ccc1OCCOc1ccccc1C`, the inhibition is -4.86% (inactive).
The figure for `CCn1c(=O)c(=O)[nH]c2c(=O)oc3ccc(S(=O)(=O)Nc4ccc(OC)cc4)cc3c21` is -3.37% (inactive); for `O=C(CSc1nc2ccccc2c(=O)[nH]1)Nc1nc(-c2ccc(Br)cc2)cs1` it is 44.5% (active); for `CCS(=O)(=O)C1=NSC2=NC(=O)/C(=C\c3cc(C)n(-c4cccc(OC)c4)c3C)C(=N)N21` it is -3.79% (inactive).
The figure for `CSc1ccc(/C=C2\NC(=O)NC2=O)cc1` is -4.33% (inactive); for `CCN1C(=NCc2ccc(OC)cc2)N[C@@H](CCc2ccccc2)[C@H](C(=O)NCc2ccc(OC)cc2)[C@H]1C` it is 49.6% (active).
The figure for `Cc1ccc(N(Cc2ccccc2O)C(=O)c2ccccc2F)cc1` is 3.92% (inactive).
Turning to `O=C(COc1ccccc1)Nc1ccc(N2CCN(C(=O)c3cccs3)CC2)cc1`, the inhibition was 3.22% (inactive).
The figure for `COc1c(C(=O)N2CCCC2)ccc2ccccc12` is 1.55% (inactive).
As for `N#Cc1ccccc1CN1C(=O)S/C(=C/c2cccn2-c2cccc(C(=O)O)c2)C1=O`, the inhibition was 74.4% (active).
As to `NS(=O)(=O)c1cc(C(=O)OCC(=O)NNC(=O)c2ccccc2)ccc1Cl`, the inhibition is 76% (active).
The figure for `CCOC(=O)c1ccc(NC(=O)CNC(=O)c2ccco2)cc1` is -2.59% (inactive); for `Cc1ccc(NC(=O)CSCC(=O)Nc2sccc2C#N)cc1` it is -0.813% (inactive); for `CCN(CC)CCNCC(=O)Nc1ccc(Oc2ccccc2)cc1` it is -4.52% (inactive).
Consider `NS(=O)(=O)c1ccc(CNC(=O)c2cccc(Oc3ccccc3)c2)cc1`, for which the inhibition was -0.736% (inactive).
In the case of `CCCCN(C(=O)c1ccc2ccccc2c1)c1c(N)n(CCCC)c(=O)[nH]c1=O`, the inhibition is -4.05% (inactive).
The same measure for `CN(C)C(=O)Cn1c(=O)n(S(=O)(=O)c2ccccc2)c2ccccc21`: 0.322% (inactive); for `O=C(CN(CC1CCCO1)C(=O)CNS(=O)(=O)c1ccccc1)NCc1ccccc1` (stereo not given): -2.59% (inactive); for `CC(C)(C)C1CCC(C(=O)Nc2cccnc2)CC1` (stereo not given): -2.44% (inactive).
The figure for `Cc1ccc(/C=C/C(=O)OCC(=O)NCc2ccc(Cl)cc2)o1` is 1.93% (inactive); for `Cc1c(NC(=O)C(C)Oc2cccc(Cl)c2)c(=O)n(-c2ccccc2)n1C` (stereo not given) it is 2.72% (inactive).
The same measure for `CCCN1C2=C(C(=O)CCC2)C(c2ccc(O)c(Br)c2)C2=C1CCCC2=O`: 68.9% (active); for `CC(=O)Nc1ccc(Nc2cc(C)nc(Nc3ccc(NC(C)=O)cc3)n2)cc1`: 52.3% (active).
Regarding `CC(=O)c1ccc(N2CCN(C(=O)c3ccc4nc[nH]c4c3)CC2)cc1`, the inhibition is -2.31% (inactive).
For the molecule `O=C(NCCCn1ccnc1)c1cc(Br)c(Br)s1`, the inhibition is -1.2% (inactive).
The same measure for `C/C(=N\NC(=O)c1cc(-c2ccc(O)cc2)nc2ccccc12)c1cccnc1`: -0.382% (inactive).
As for `COc1ccc(Cl)cc1NC(=O)COC(=O)c1ccc(Br)o1`, the inhibition is -2.56% (inactive).
With `CC(C)c1c(O)nc(SCCOc2ccc(Cl)cc2)[nH]c1=O`, the inhibition is -2.86% (inactive).
Take `CC1(C)Oc2ccc3ccc(=O)oc3c2/C(=C/NCCO)C1=O`: the inhibition is 55.6% (active).
The same measure for `COCCn1c(SCC(=O)N2CCCCCC2)nc2c(c1=O)SCC2`: -5.21% (inactive).
With `O=C(Nc1ccc(Cl)cc1)Nc1ccc(Oc2cccnc2)nc1`, the inhibition was -3.23% (inactive).
In the case of `COc1ccccc1CCNC(=O)C1CCN(C(=O)/C=C/c2ccccc2)CC1`, the inhibition was 40.4% (active).
The figure for `COc1ccc(CN(C)C(=O)c2cc(-c3ccc(C)cc3C)nc3ccccc23)c(OC)c1OC` is -0.735% (inactive); for `C/C(N)=C(/C#N)C(=O)COC(=O)C1CCN(C(=O)c2ccc(Cl)cc2)CC1` it is -0.831% (inactive).
`CN(CC(=O)Nc1ccc(F)c(F)c1F)C(=O)C1CC(=O)N(C2CCCC2)C1` (stereo not given): the inhibition is 0.598% (inactive).
The figure for `COc1ccccc1CNC(=O)c1ccc(CS(=O)(=O)c2ccccc2)o1` is 3.87% (inactive).
Regarding `CC(Oc1ccc(F)cc1)C(=O)Nc1cc(S(=O)(=O)N2CCOCC2)ccc1N1CCN(C)CC1` (stereo not given), the inhibition was 63.9% (active).
The figure for `COc1ccccc1CNC(=O)CCCN1C(=O)NC2(CCCC2)C1=O` is -3.53% (inactive).
Take `CCN(CC)CCOC(=O)c1ccc(NC(=O)CNC(=O)c2ccccc2)cc1`: the inhibition was 49.1% (active).
The figure for `CC(C)Cn1c(N2CCN(C(=O)/C=C/c3ccccc3)CC2)nc2ccccc21` is -1.07% (inactive); for `COc1cc(/C=N\Nc2ccc([N+](=O)[O-])cn2)ccc1OCC(=O)O` it is 71.8% (active).
The same measure for `CC(CNC(=O)c1ccc(Br)o1)NC(=O)c1ccc(Br)o1` (stereo not given): 2.21% (inactive); for `CCN(Cc1cc2cc(C)ccc2[nH]c1=O)S(=O)(=O)c1ccccc1`: -2.49% (inactive); for `Cc1ccc(COC(=O)CN2C(=O)NC3(CCCC3)C2=O)cc1`: 2.64% (inactive).
`CCCn1nnnc1NCc1ccc(OC)cc1`: the inhibition is -5.24% (inactive).
